HTT prom inh: inhibitors of huntingtin promoter activity. 0.93% of 48,000 active. Potency, µM (top dose mostly 57.5 µM), inactives show at the highest dose activity change, negative = inhibition, usual class: inhibitors. HEK293 HTT promoter firefly luciferase reporter, 24 h. AID 1508623; also: potency is read from the fitted curve at half-maximal effect; nearly all actives have a fitted effect of over 50% in size
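HEK293 cells carrying firefly luciferase reporters were seeded at 2,500 per well in Opti-MEM and cultured for 24 h. They were then treated with compounds at up to 57.5 uM final for 24 h at 37 degrees C before Dual-Glo luminescence readout.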
HTT-AS act: HTT-AS promoter activation | HEK293 HTT-AS promoter firefly luciferase reporter, 24 h; response scale: percent change from vehicle, -100% = no light | Potency, µM (series often up to 57.5 µM), for inactives: at the top dose activity change, positive = activation, actives largely listed as activators | 0.24% of 48,000 active | AID 1508624; also: potency is read from the fitted curve at half-maximal effect; nearly all actives have a fitted effect of over 55% in size
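HEK293 Fluc reporter, 2,500 cells/well, 24 h pre-culture; cpds up to 57.5 uM final, 24 h 37 degrees C; Dual-Glo, 10 min RT; normalized vehicle = 0%, zero RLU = -100%.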
NTMT1 inhibitor: blocks human N-terminal methyltransferase 1 activity; NTMT1 MTase-Glo SAH luminescence, purified enzyme; Potency, µM (doses to about 114 µM), without a hit: at the highest dose activity change, negative = inhibition, most hits filed as inhibitors; Q9BV86; 2.5% of 59,000 active;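 also: potency is read from the fitted curve at half-maximal effect; plate controls were DMSO vehicle for no effect and no enzyme for full effect; nearly all actives have a fitted effect of over 65% in size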
Target sequence (Q9BV86 whole entry, looked up): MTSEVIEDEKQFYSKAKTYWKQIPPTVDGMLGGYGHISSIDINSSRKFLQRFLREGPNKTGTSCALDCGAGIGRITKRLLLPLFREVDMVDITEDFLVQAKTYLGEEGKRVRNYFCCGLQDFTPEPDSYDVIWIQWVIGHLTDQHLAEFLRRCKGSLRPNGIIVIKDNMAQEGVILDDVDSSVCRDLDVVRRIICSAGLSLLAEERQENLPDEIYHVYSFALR
FH mod: Identification of activators of human fumarate hydratase by quantitative high-throughput screening; Fumarate hydratase, mitochondrial (Homo sapiens), P07954; FH coupled MDH/diaphorase resazurin fluorescence, 15 min; Potency, µM (titrated, usually from 79.9 µM), without a hit: at the highest dose activity change, negative = inhibition, hits mostly inhibitors; 0.22% of 54,000 active; also: potency is read from the fitted curve at half-maximal effect; % is scaled to controls: 0 for no effect and ±100 for the full control effect; the screen sought activators but most active calls are inhibition curves; nearly all actives have a fitted effect of over 45% in size
CLK4 inh-1: CLK4 kinase inhibition, SAR round 2 | Potency, µM (series often up to 76.9 µM), inactives show at the top dose activity, negative = inhibition, actives largely listed as inhibitors | 90% of 90 active | recombinant Clk4, Kinase-Glo ATP luminescence, 4.5 h | shares compounds with NTMT1 inhibitor
CLK4 inh-2: inhibitors of human CLK4 kinase, SAR round 2. shares compounds with NTMT1 inhibitor. Reaction Biology kinase assay, 10 uM ATP. Potency, µM, most hits filed as inhibitors. 100% of 65 active; calls by dose curve
DYRK1A inh: inhibitors of human DYRK1A kinase; shares compounds with NTMT1 inhibitor; Reaction Biology kinase assay, 10 uM ATP; Potency, µM, actives largely listed as inhibitors; 90% of 65 active; AID 504424;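 active = compounds that showed inhibition of Dyrk1a and received a fitted potency; inactive = compounds that showed no inhibition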
CLK2 RBC: CLK2 kinase inhibition; shares compounds with NTMT1 inhibitor; Reaction Biology kinase assay, 10 uM ATP; Potency, µM, hits mostly inhibitors; 90% of 65 active; AID 504427;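 active = compound that inhibits Clk2 kinase in the dose series, with an IC50 potency reported; inactive = no inhibition seen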
CLK3 RBC: blocks human CLK3 kinase activity; shares compounds with NTMT1 inhibitor; Potency, µM, actives largely listed as inhibitors; 40% of 65 active; recombinant CLK3 kinase assay, 10 uM ATP; AID 504428;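 active = compounds that inhibited Clk3 enough in the ten-dose series to give a half-maximal potency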
DYRK1B RBC: inhibitors of human Dyrk1b kinase | shares compounds with NTMT1 inhibitor | Recombinant Dyrk1b kinase assay, 10 uM ATP | Potency, µM, actives largely listed as inhibitors | 80% of 65 active | AID 504429;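 active = compounds whose dose response shows an inhibitor phenotype against the kinase Dyrk1b; inactive = compounds showing no inhibitor phenotype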
CLK1 inh: CLK1 kinase inhibition; shares compounds with NTMT1 inhibitor; AID 504430; 90% of 65 active; Potency, µM, hits mostly inhibitors; recombinant Clk1 kinase assay, 10 uM ATP;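 active = compounds that block the splicing kinase Clk1 enough to give a fitted half-inhibition concentration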
Sfp qHTS opt: inhibitors of Bacillus subtilis Sfp PPTase, optimization followup. shares compounds with NTMT1 inhibitor. purified Sfp PPTase enzyme activity, qHTS. 78% of 230 active. Potency, µM (titrated, usually from 114 µM), without a hit: top-dose activity change, negative = inhibition, actives largely listed as inhibitors
HM489 growth: Sfp PPTase inhibitors: growth inhibition of B. subtilis HM489; shares compounds with NTMT1 inhibitor; B. subtilis HM489 (acpS-) growth, BacTiter-Glo, 5 h; Potency, µM (series often up to 114 µM), for the others: at the top dose activity change, negative = inhibition, actives largely listed as inhibitors; 50% of 220 active
Sfp PPTase gel: inhibits B. subtilis Sfp PPTase in gel assay; shares compounds with NTMT1 inhibitor; purified Sfp PPTase, gel-based product detection; Potency, µM (top dose mostly 250 µM), inactives show at the top dose activity change, negative = inhibition, usual class: inhibitors; 54% of 220 active; AID 540355
Sfp gel: confirmation of Bacillus subtilis Sfp PPTase inhibitors | Potency, µM (highest dose often 250 µM), for the others: at the top dose activity change, negative = inhibition, actives largely listed as inhibitors | purified Sfp PPTase, gel-based product detection | shares compounds with NTMT1 inhibitor | AID 602362 | 90% of 45 active
Sfp inh SAR2: inhibits B. subtilis Sfp PPTase in second SAR round; shares compounds with NTMT1 inhibitor; purified Sfp enzyme, PPTase activity, qHTS; AID 602370; 87% of 230 active; Potency, µM (doses to about 57.1 µM), for the others: top-dose activity change, negative = inhibition, hits mostly inhibitors
hGST A1-1 inh: inhibits hGST A1-1 in Sfp inhibitor counter-screen; shares compounds with NTMT1 inhibitor; Potency, µM (titrated, usually from 114 µM), for inactives: at the highest dose activity change, negative = inhibition, usual class: inhibitors; AID 602391; hGST A1-1 enzyme activity counter-screen, qHTS; 55 tested, under 10 active
HSD17B4 inh: HSD17B4 (human) inhibition, HPGD counter-screen; shares compounds with NTMT1 inhibitor; Potency, µM (titrated, usually from 57.1 µM), for the others: at the highest dose activity change, negative = inhibition, usual class: inhibitors; 10% of 230 active; purified HSD17B4, estradiol/NAD+, NADH fluorescence; AID 743187
ALDH1A1 counter: inhibits human ALDH1A1, off-target for HPGD inhibitors | shares compounds with NTMT1 inhibitor | recombinant ALDH1A1, NADH fluorescence, propionaldehyde/NAD+ | Potency, µM (doses to about 57.1 µM), for the others: at the top dose activity change, negative = inhibition, most hits filed as inhibitors | 93% of 230 active | AID 743195
Target sequence (P00352 whole entry, looked up): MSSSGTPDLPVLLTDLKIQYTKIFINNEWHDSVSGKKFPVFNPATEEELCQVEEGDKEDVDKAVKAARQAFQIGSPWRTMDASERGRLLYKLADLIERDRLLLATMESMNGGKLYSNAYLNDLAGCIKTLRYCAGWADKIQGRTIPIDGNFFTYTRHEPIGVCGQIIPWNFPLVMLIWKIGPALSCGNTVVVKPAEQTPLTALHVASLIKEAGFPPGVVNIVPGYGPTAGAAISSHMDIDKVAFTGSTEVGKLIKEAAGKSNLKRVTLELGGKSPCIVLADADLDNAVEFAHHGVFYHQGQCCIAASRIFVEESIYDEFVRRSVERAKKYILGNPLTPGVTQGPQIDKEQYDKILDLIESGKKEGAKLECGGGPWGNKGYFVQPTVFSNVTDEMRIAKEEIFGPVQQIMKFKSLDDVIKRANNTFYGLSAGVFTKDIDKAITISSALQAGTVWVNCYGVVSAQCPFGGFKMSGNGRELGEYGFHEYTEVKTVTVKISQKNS
NNMT inh: blocks human NNMT methyltransferase; shares compounds with NTMT1 inhibitor; NNMT MTase-Glo luminescence, SAH detection; Potency, µM (doses to about 57.1 µM), without a hit: at the highest dose activity, negative = inhibition, hits mostly inhibitors; 10% of 120 active; AID 1645878
An asterisk follows results filed as active; i = inactive; ? = inconclusive; / = no result given; ! = a repeat was not active; [ ] = remark or other dose. Rows were chosen to be rich in hits. Some 2.6% of all compounds tested hit in one or more screens of this group. Unless noted, calls follow the shape of the dose curve; as a rule, active = well fitted curve in the direction sought with a large enough effect; inconclusive = small, poorly fitted or top-dose-only effect, or another doubt; inactive = no such curve, though single readings can be large; an effect the other way counts as inactive or inconclusive.

SMILES	HTT prom inh	HTT-AS act	NTMT1 inhibitor	FH mod	Sfp qHTS opt	Sfp inh SAR2	HSD17B4 inh	ALDH1A1 counter	others
CC(CCC1C(C(=O)O)=CC(=O)CC1(C)C)O[C@@H]1O[C@H](CO)[C@@H](O)[C@H](O)[C@H]1O (some centres not stated)	/	/	?	0%[53.3 µM]	/	/	/	/
CCN1CCC[C@@H]1CNC(=O)c1ccc2c(c1)NC(=O)c1cccc(C)c1S2	/	/	10%[57.5 µM]	9%	/	/	/	/
COC(=O)c1ccnc(NC(=S)N2CCN(c3cccc(C(F)(F)F)c3)CC2)c1	/	/	/	/	26µM*	11µM*	17µM*	12µM*	HM489 growth=17µM*;Sfp PPTase gel=40µM*
O=C(Nc1ccccc1)c1ccc(Nc2nnc(-c3ccc(O)cc3)c3ccccc23)cc1	/	/	7%[57.5 µM]	-5%	/	/	/	/	NNMT inh=?
Cc1ccc(CNc2ncnc3ccc(-c4ccc([C@@H](C)O)o4)cc23)o1	/	/	?	/	/	/	/	/	CLK4 inh-1=0.18µM*
Cc1ccc2scc(N3CCN(c4cccc(C(F)(F)F)c4)CC3)c(=O)c2c1	2%	7%	-6%	8%	/	/	/	/
Cc1ccc(F)cc1S(=O)(=O)N[C@@H]1CCN(Cc2ccc(OC(C)C)cc2)C1	/	/	?	0%	/	/	/	/	NNMT inh=-15%
O=C(O)C[C@H](O)C[C@H](O)/C=C/c1c(C2CC2)nc2ccccc2c1-c1ccc(F)cc1	/	/	40µM*!	10%	/	/	/	/
CCCCCOc1ccc(-c2ccc(-c3ccc(C(=O)N[C@H]4C[C@@H](O)[C@@H](O)NC(=O)[C@@H]5[C@@H](O)[C@@H](C)CN5C(=O)[C@H]([C@@H](C)O)NC(=O)[C@H]([C@H](O)[C@@H](O)c5ccc(O)cc5)NC(=O)[C@@H]5C[C@@H](O)CN5C(=O)[C@H]([C@@H](C)O)NC4=O)cc3)cc2)cc1	/	/	5%[29.8 µM]	-18%[53.3 µM]	/	/	/	/	NNMT inh=-4%[28.6 µM]
Cc1cc(C)nc(NC(=S)N2CCN(c3nccc4ccccc34)CC2)c1	/	/	?	/	2.6µM*	9.1µM*	-23%	9.6µM*	HM489 growth=?;Sfp PPTase gel=-63%
O=C(O)C1C2C(=O)N(c3ccccc3)C[C@@]23C=C[C@@H]1O3 (some centres not stated)	/	/	-1%	/	/	/	/	/
Cc1ccnc(NC(=S)N2CCN(c3cc(C(F)(F)F)cc(C(F)(F)F)c3)CC2)c1	/	/	?	/	2.4µM*	0.65µM*	27µM*	7.6µM*	HM489 growth=3.3µM*;Sfp PPTase gel=0.79µM*;Sfp gel=0.95µM*;hGST A1-1 inh=?
Cc1ccnc(NC(=S)NCCN(C)c2cccc(C(F)(F)F)c2)c1	/	/	-3%	/	?	?	-5%	15µM*	HM489 growth=3%;Sfp PPTase gel=-11%
Cc1csc(CNc2ncnc3ccc(-c4ccc(C(=O)O)o4)cc23)n1	/	/	-2%[57.5 µM]	/	/	/	/	/	CLK4 inh-1=0.37µM*;CLK4 inh-2=1*;DYRK1A inh=46µM*;CLK2 RBC=9.5µM*;CLK3 RBC=i;DYRK1B RBC=13µM*;CLK1 inh=16µM*
COc1cc2c(NC3CCN(C(C)C)CC3)nc(N3CCCN(c4ccccc4)CC3)nc2cc1OCCCN1CCCC1	/	/	/	/	/	/	/	/	NNMT inh=-11%
Cc1ccc(CNc2ncnc3ccc(-c4ccc(C(=O)O)o4)cc23)o1	/	/	/	/	/	/	/	/	CLK4 inh-1=0.073µM*;CLK4 inh-2=0.1*;DYRK1A inh=17µM*;CLK2 RBC=1.4µM*;CLK3 RBC=i;DYRK1B RBC=4.9µM*;CLK1 inh=1.6µM*
Cn1cc(-c2nc3cnc(N4CCNCC4)nc3n(Cc3ccc(F)cc3)c2=O)c2ccccc21	/	/	/	/	/	/	/	/	CLK4 inh-1=?
C=CC(=O)Nc1cccc(Nc2nc(Nc3ccc(N4CCN(C(C)=O)CC4)cc3OC)ncc2C(F)(F)F)c1	/	/	?	-15%	/	/	/	/
FC(F)(F)c1cccc(N2CCN(C(=S)Nc3nccc4ccccc34)CC2)c1	/	/	?	/	1.9µM*	1.4µM*	27µM*	17µM*	HM489 growth=2.6µM*;Sfp PPTase gel=7.9µM*;Sfp gel=1.3µM*;hGST A1-1 inh=-10%

Compound activity (PubChem)
